Bioassay records: PubChem, National Center for Advancing Translational Sciences (NCATS)
A selection: hits, their analogues and other compounds. The true share with any hit is near 4.7%.
TRHR enhancer: allosterically enhances the human TRH receptor; hit rate 0.66% among 360,000; enhancement, % at 2 µM; TRHR cells, fluo-8 calcium fluorescence, EC20 TRH enhancement; P34981; in the data active = enhancement above about 30%
Target sequence (P34981 whole entry, looked up): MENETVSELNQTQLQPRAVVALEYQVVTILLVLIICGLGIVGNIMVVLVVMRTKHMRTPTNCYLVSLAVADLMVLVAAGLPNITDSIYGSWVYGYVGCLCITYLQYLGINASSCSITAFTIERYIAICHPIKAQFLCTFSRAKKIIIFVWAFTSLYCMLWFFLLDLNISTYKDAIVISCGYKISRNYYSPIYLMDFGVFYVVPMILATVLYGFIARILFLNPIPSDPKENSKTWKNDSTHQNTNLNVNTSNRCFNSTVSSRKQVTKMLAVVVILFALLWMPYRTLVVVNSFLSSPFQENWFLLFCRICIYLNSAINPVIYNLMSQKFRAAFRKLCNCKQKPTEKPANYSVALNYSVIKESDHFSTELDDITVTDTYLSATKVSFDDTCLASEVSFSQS
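TRHR-expressing cells loaded with fluo-8 calcium dye were read kinetically (ex 480/em 530) during compound addition, then stimulated with an EC20 of TRH (10 nM final). Enhancement of the Gq-mediated intracellular calcium response was scored.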
D1 agonist: agonists of human D1 dopamine receptor | HEK293 T-REx D1 cells, calcium flux, agonist mode | P21728 | hit rate 1% among 360,000 | activation, % at 2 µM
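Tetracycline-induced HEK293 TREx D1 cells, force-coupled to calcium signalling, were dye-loaded with a no-wash calcium kit. Compound was pin-added after a 10 s baseline. Fluorescence was read kinetically at 1 cycle/s for 180 s, with calcium rises flagged as agonism.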
D1 antag: antagonists of human D1 dopamine receptor. P21728. HEK293 TREx D1 cells, calcium flux, dopamine EC80; hits give low values. activity change, negative = inhibition, % at 10 µM. hit rate 3.2% among 360,000. AID 504652; in the data active = activity change below about -30%
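Allosteric or orthosteric antagonism assessed as attenuation of the calcium response to EC80 dopamine, added 180 s after compound, in induced HEK293 Trex D1 cells loaded with no-wash calcium dye.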
D1 PAM: potentiators of human D1 dopamine receptor; AID 504651; P21728; HEK293 TREx D1 cells, calcium flux, dopamine EC20 potentiation; hit rate 0.036% among 360,000; potentiation, % at 10 µM; in the data active = potentiation above about 30%
TRHR ag: activates the human TRH receptor | hit rate 0.18% among 360,000 | activation, % at 2 µM | TRHR cells, calcium flux fluo-8, FDSS agonist mode | AID 493084 | P34981
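TRHR-expressing cells loaded with fluo-8 calcium dye; 23 nL library compound pin-transferred, kinetic FDSS fluorescence (Ex 480/Em 530) recorded about 180 s for agonist-induced calcium release, before a 10 nM TRH EC20 addition for potentiator mode.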
Hits are given with their value; n = inactive; x = no result shown; ! = not confirmed by another sample. Rule as the data show it, unless noted: active = activation above about 30%; inactive = the rest.

SMILES	TRHR enhancer	D1 agonist	D1 antag	D1 PAM	TRHR ag
Cc1ccc(OCC(=O)NC(C)c2ccc(Cl)c(Cl)c2)c([N+](=O)[O-])n1 (configuration not stated)	n	n	-36	n	n
CCOC(=O)C1=C(CS(=O)(=O)c2cccc(C(F)(F)F)c2)NC(=O)NC1c1cccc(OC)c1 (configuration not stated)	n	n	n	n	n
Nn1c(Cc2ccccc2F)nnc1SCCOc1ccc(Cl)cc1	n	n	-39	n	n
CC(C)C(=O)C1=Cc2cccc([N+](=O)[O-])c2OC1N1CCOCC1 (configuration not stated)	n	n	-36	n	n
COc1cccc2sc(NC(=O)CS(=O)(=O)c3ccc(C)cc3)nc12	n	n	x	n	n
COC(=O)c1cc(S(=O)(=O)N2CCN(c3ccccc3F)CC2)c[nH]1	n	n	n	n	n
Cc1cccc(NC(=O)c2ccc(-c3nc(CSc4ccccc4)c(C)o3)cc2)c1C	n	n	n	n	n
CCOC(=O)N1CCc2c(sc(NCc3ccc(N(C)C)cc3)c2C(=O)Nc2ccc(OC)cc2)C1	n	n	n	n	n
O=C(NCCCn1ccnc1)c1cc(-c2ccc(Cl)cc2)nc2ccccc12	n	n	-39	n	n
O=C(CCCOc1ccccc1)Nc1nncs1	n	n	-35	n	n
CC(=O)c1cccn1S(=O)(=O)c1ccccc1	n	n	n	n	n
CC(=O)NC12CC3CC(C1)CC(C(=O)N1CCN(S(=O)(=O)c4ccc(Cl)s4)CC1)(C3)C2	n	n	n	n	n
Cc1cc(NC(=O)Nc2nnc(N(C)Cc3ccccc3)s2)ccc1Br	n	n	n	n	n
CCc1ccc(CN2CCC(CO)(CC3CCCCO3)CC2)o1 (configuration not stated)	n	n	-37.7	n	n
Cc1cc(C)c(OCCN2CCCC2)c(Cl)c1	n	n	-59.5	n	n
CC1=NN(c2ccccc2)C(=O)C1	n	n	n	n	n
O=c1c2[nH]c3ccsc3c2cnn1Cc1ccccc1F	n	n	n	n	n
COC(=O)c1sccc1NC(=O)C1CC1	n	n	-76	n	n
CCC(/C=N/NC(=O)c1ccccc1F)CC	n	n	-37.2	n	n
COc1ccc(NC(=O)N2CCc3c(sc4c3CCCC4)C2c2ccc(F)cc2)cc1 (configuration not stated)	n	n	n	n	n
CC(=O)N(C)c1ccc(NC(=O)COc2ccc(Br)cc2C)cc1	n	n	-55	n	n
O=C(C1=C(O)C(=O)N(CC2CCCO2)C1c1cccnc1)c1ccco1 (configuration not stated)	n	n	-30	n	n
CC1N(C(=O)N(C)C)CCN1S(=O)(=O)c1ccccc1 (configuration not stated)	36	n	n	n	n
Cc1nc(C(=O)NCc2ccccc2)sc1C1(C)CC(c2ccccc2)=NO1 (configuration not stated)	n	39.3	n	n	n
COc1cc(/C(C)=N/NC(=O)c2nnn(-c3nonc3N)c2-c2cccs2)ccc1O	n	n	n	n	n
SMILES	TRHR enhancer	D1 agonist	D1 antag	D1 PAM	TRHR ag
Cc1csc(SC(C)C(=O)Nc2ccc(S(=O)(=O)N3CCCC3)cc2)n1 (configuration not stated)	n	n	-40	n	n
NC(=S)N/N=C/c1cccc(O)c1O	n	n	n	n	n
O=C(NCc1cccc(Cl)c1)C(=O)Nc1ccc2nc3n(c(=O)c2c1)CCCCC3	n	n	n	n	n
O=C(N=c1ccn(-c2nc3ccccc3nc2NS(=O)(=O)c2ccc(Cl)cc2)cc1)c1ccccc1Cl	n	89	n	n	n
Cc1ccc(S(=O)(=O)N2CCN(C(=O)COC(=O)/C=C/c3ccccc3)CC2)c(C)c1	n	n	n	n	n
CC(=O)N1CCc2c(sc3c2c(=O)n(-c2ccccc2)c(=O)n3Cc2cccc(C(F)(F)F)c2)C1	n	n	n	n	n
CCOc1ccc(N/C(SC)=C(/C#N)C(N)=O)cc1	n	n	-52	n	n
CCOC(=O)c1ccccc1NC(=O)COC(=O)C(CC(C)C)NC(N)=O (configuration not stated)	41	n	n	n	n
CN1CCN(C(=O)c2ccc(Cl)cc2)CC1	33.5	n	n	n	n
Cc1ccccc1OCC(=O)Nc1ccncc1	n	n	n	n	n
Cc1cc(=O)n(Cc2cccc(Br)c2)c2c1c(C)nn2-c1ccccc1	n	n	-79.2	n	n
